Data on 25 compounds can be found in ChEMBL document CHEMBL3433997, “St. Jude Leishmania screening dataset” (2016).

Chain of Solute carrier family 2, facilitated glucose transporter member 1 (Homo sapiens) (P11166 whole entry): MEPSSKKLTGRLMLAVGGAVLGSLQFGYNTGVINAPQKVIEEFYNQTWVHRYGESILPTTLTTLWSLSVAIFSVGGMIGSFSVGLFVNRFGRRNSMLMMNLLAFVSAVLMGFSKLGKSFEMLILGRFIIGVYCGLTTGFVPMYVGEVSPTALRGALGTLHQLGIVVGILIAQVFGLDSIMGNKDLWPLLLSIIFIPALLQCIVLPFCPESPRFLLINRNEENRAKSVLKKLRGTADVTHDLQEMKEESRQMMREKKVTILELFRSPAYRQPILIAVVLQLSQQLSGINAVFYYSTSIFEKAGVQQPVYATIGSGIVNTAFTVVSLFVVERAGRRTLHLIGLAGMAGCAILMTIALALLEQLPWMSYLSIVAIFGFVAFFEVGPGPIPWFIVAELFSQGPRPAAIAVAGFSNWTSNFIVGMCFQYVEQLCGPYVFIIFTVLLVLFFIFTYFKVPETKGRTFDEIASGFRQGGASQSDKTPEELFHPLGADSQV

The test has as its target Solute carrier family 2, facilitated glucose transporter member 1 (Homo sapiens) (UniProt P11166). As to the kind of experiment: ST_JUDE_LEISH: Cytotoxicity at 2uM final concentration against transgenic Leishmania Mexicana promastigotes LmGLUT1 that are glucose transport deficient and complemented with the human glucose transporter GLUT1. Activity is measured by DNA content using SYBR green in vitro. The test is classed as functional.
As usually defined, the inhibition is the drop in the measured response relative to a control, in per cent. Consider `Cc1cccc2nc(-c3ccc(-c4ccc(CN5CCC(C(N)=O)CC5)cc4)cc3)[nH]c12`, for which the inhibition was found to be 6.51%.
The result for `N#Cc1ccc(-c2ccc(C(=O)NCCCCN3CCC(c4cn(CCCO)c5ccccc45)CC3)cc2)cc1` reads 2%; that for `COc1ccc2[nH]ccc(=NN=Cc3cccc(C)n3)c2c1`, 18.7%.
Turning to `COC(=O)Nc1cc(C(F)(F)F)ccc1N1CCCC(NS(=O)(=O)c2ccc(C(C)(C)C)cc2)C1` (stereo not given), the inhibition came to 10%.
`COc1cc(C(=O)Nc2cccc(-c3cn4cccc(C)c4n3)c2)cc(OC)c1OC`: the inhibition worked out at 15.8%.
Under `CC(CON1C(N)=NC(N)=NC1(C)C)Cc1ccc(Cl)cc1Cl` (stereo not given) stands -0.6%.
As to `CCC(CN1C(=N)NC(c2ccccc2)(c2ccccc2)C1=O)c1ccccc1` (stereo not given), the inhibition was -0.75%.
As to `COc1cccc(Cn2ccc3c4c(N)nc(N)nc4ccc32)c1`, the inhibition came out at 94.3%.
The result for `Cc1nc2nc(N)nc(N)c2c(C)c1Cc1ccccc1` reads 3.29%; that for `COc1cc(F)c2ncc(F)c(CCN3C[C@H](CNCc4ccc5c(n4)NC(=O)CS5)[C@H](O)C3)c2c1`, 0.13%.
The result for `Cc1c(CCNC(=O)CCCN2CC(C)CC(C)C2)c2ccccc2n1C` (stereo not given) reads 1.14%; that for `O=C(CN1CCN(S(=O)(=O)C=Cc2ccccc2)CC1)Nc1cc(C(F)(F)F)ccc1Cl`, 9.54%; that for `Cc1cnc(C(=O)Nc2cccc(-c3ccc(-c4nc5cc(C(F)(F)F)ccc5[nH]4)s3)c2)cn1`, 8.07%.
The result for `Oc1cc(NC[C@H]2CCC[C@@H]2NCc2cc(Br)cc(Br)c2)nc2ccccc12` reads 2.99%.
In the case of `Cc1ccc(NC(=O)c2ccc(N3CCC(c4ccccc4C)CC3)nc2)cc1`, the inhibition was determined as 11.9%.
The result for `CCc1ccc(CN2CCC(CNC(=O)c3cc(-c4ccccc4Cl)cs3)C2)cc1` (stereo not given) reads 7.86%; that for `Cc1ccc(Sc2ccc(NC(=O)CN3CCN(C(=O)c4ccco4)CC3)cc2)cc1C`, 9.84%.
The result for `CCN(CC)Cc1cc(Nc2ccnc3cc(Cl)ccc23)ccc1O` reads -1.88%; that for `Nc1c(Cl)cc(C(O)CNCCCCCOCCc2ccc3occc3c2)cc1Cl` (stereo not given), 3.53%.
As to `CCCCCCNC(=O)C1Cc2c([nH]c3ccccc23)C2(CCN(CCc3ccccc3)CC2)N1` (stereo not given), the inhibition stood at 2.97%.
Turning to `CCn1ncc2c(N3CCCC3=O)cc(C(=O)N[C@@H](Cc3ccccc3)[C@H](O)CNC(C)(C)c3cccc(OC)c3)cc21`, the inhibition was 2.35%.
Under `CN(C)c1ccc(-c2csc(C(=O)NC3CCCCN(Cc4ccc(C(C)(C)C)cc4)C3)c2)cc1` (stereo not given) stands -1.22%; under `O=C(Nc1cc(F)cc(F)c1)N1CCOC(CCN2CCC3(CCc4ccccc43)CC2)(c2ccc(Cl)c(Cl)c2)C1` (stereo not given), 3.28%.
Take `CCc1cn2c3c(cc(C(=O)N[C@@H](Cc4cccc(Cl)c4)[C@H](O)CNC4CCCCC4)cc13)N(C)S(=O)(=O)CC2`: the inhibition is -0.29%.
`OC(CNc1ccnc(Nc2ccccc2)n1)c1cccc(C(F)(F)F)c1` (stereo not given): the inhibition turned out to be 4.65%.
